Reference: PubChem BioAssay
The source made the active and inactive calls. Unless noted, no rule for the calls is given here.

Columns and labels:
[1] = system: Wnt5a (protein binding on small-molecule microarray); test: small molecules binding Wnt5a protein – biophysical, small-molecule microarray, 635/667 nm fluorescence, primary screen (AID 1142); details: 635 nm fluorescence, higher = more signal;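 also: fluorescence read at 667 nm with signal to noise per printed feature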
[2] = ATP-based viability of Huh7 replicon cells – cell-based, CellTiter-Glo luminescence, basal, 48 h, cytotoxicity control for HCV replication inhibitor project, primary screen (AID 1143); details: higher = more signal, called active from +8 up or from −8 down;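 also: Huh7 hepatoma cells carrying a hepatitis C replication reporter with no stimulus; test concentration not given here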
[3] = Pseudomonas biofilm growth suppression – PAO1 strain, BacTiter-Glo luminescence, LB-PBS, primary screen (AID 1144); details: P. aeruginosa PAO1 biofilm, 12 h, higher = more signal
[4] = basal CRE-LacZ reporter activity in PC12 – cell-based, unstimulated, primary screen (AID 1145); details: no forskolin, luminescence, 4.5 h, higher = more signal, called active from +8 up or from −8 down
[5] = forskolin-driven CRE-LacZ activity in PC12 – cell-based, CRE-LacZ reporter, forskolin-stimulated, primary screen (AID 1146); details: luminescence, 4.5 h, higher = more signal, called active from +8 up or from −8 down;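 also: PC12 cells with 6xCRE LacZ reporter stimulated by forskolin 10 µM; beta-galactosidase reporter signal reflecting CREB driven transcription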
[6] = molecular target: Streptavidin (Streptomyces avidinii) (UniProt P22629); test: compounds binding control protein streptavidin – biophysical, small-molecule microarray, 635/667 nm fluorescence, artefact control for SMM compound annotation, primary screen (AID 1147); details: higher = more signal;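 also: signal reflects streptavidin binding to arrayed compounds as a control protein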
[7] = probe aInhba binding on compound microarray – biochemical, small-molecule microarray, 635/667 nm fluorescence, primary screen (AID 1148); details: higher = more signal;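 also: score merges 667nm spot fluorescence with signal-to-noise for antibody binding to printed compounds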
Torsin-1A (Homo sapiens) [8] = molecular target: Torsin-1A (Homo sapiens) (UniProt O14656); test: TOR1A wild-type binding on microarray – cell lysate, small-molecule microarray, lysate, 635/667 nm, primary screen (AID 1149); details: COS7 hTOR1A-WT lysate, 635 nm fluorescence, higher = more signal
Torsin-1A (Homo sapiens) [9] = molecular target: Torsin-1A (Homo sapiens) (UniProt O14656); test: torsin A mutant lysate binding on microarrays – cell lysate, small-molecule microarray, COS7 lysate, 635/667 nm fluorescence, primary screen (AID 1150); details: COS7 hTOR1A mutant lysate, 635 nm fluorescence, higher = more signal;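 also: score pools 667 nm emission and signal to noise measuring lysate protein binding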
[10] = system: Sonic hedgehog protein (Shh); test: Sonic hedgehog microarray binding compounds – biochemical, small-molecule microarray, 635/667 nm fluorescence, primary screen (AID 1151); details: 635 nm fluorescence, higher = more signal;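 also: Shh protein binding to compounds spotted on small-molecule microarray slides; score combines spot fluorescence intensity with signal-to-noise across triplicate slides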
[11] = optical density shifts of acrAB sulA E. coli – strain DRC41, OD650, 48 h, E. coli filamentation inducer project, primary screen (AID 1152); details: higher = more signal, called active from +8 up or from −8 down;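 also: E. coli MC1000 strain DRC41 lacking acrAB efflux pump and sulA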
[12] = probe aLefty1 binding on compound microarray – biochemical, small-molecule microarray, 635/667 nm fluorescence, primary screen (AID 1153); details: higher = more signal;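 also: score merges spot fluorescence with signal-to-noise ratio from the scanned slide images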
[13] = plasmodial surface anion channel blockers, osmotic lysis – cell-based, P. falciparum Indochina, OD700, 1 h, primary screen (AID 1154); details: P. falciparum Indochina infected RBC osmotic lysis, higher = more signal, called active from +8 up or from −8 down
[14] = plasmodial surface anion channel blockers, osmotic lysis – cell-based, P. falciparum Indochina, OD700, 2 h, primary screen (AID 1155);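 also: lysis reports solute entry through the parasite surface anion channel PSAC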; details: P. falciparum Indochina infected erythrocytes, higher = more signal, called active from +8 up or from −8 down
[15] = changes in parasitized red cell lysis, either direction – P. falciparum Indochina, OD700, 3 h, PSAC antagonist project, primary screen (AID 1156); details: P. falciparum-infected erythrocytes, osmotic lysis, higher = more signal, called active from +8 up or from −8 down
[16] = plasmodial surface anion channel blockers, osmotic lysis – cell-based, P. falciparum Indochina, OD700, 18 h, primary screen (AID 1157); details: P. falciparum Indochina infected erythrocytes, osmotic lysis OD700, 18 h; higher = more signal, called active from +8 up or from −8 down
[17] = S6 kinase pathway phospho-S6 level changes – cell-based, A549, cytoblot, luminescence, serum-stimulated, primary screen (AID 1158); details: 5 h, higher = more signal;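 also: serum-stimulated A549 lung adenocarcinoma cells; signal is phosphorylated S6 detected by cytoblot immunostaining with HRP secondary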
[18] = molecular target: NADPH oxidase 2 (Homo sapiens) (UniProt P04839); test: compounds shifting NOX2 Amplex Red fluorescence – cell-based, HEK293-NOX2, PMA-stimulated, NOX inhibitor project, primary screen (AID 1159); details: 45 min, higher = more signal, called active from +8 up or from −8 down; also: test concentration not given here
[19] = molecular target: NADPH oxidase 4 (Homo sapiens) (UniProt Q9NPH5); test: compounds shifting NOX4 Amplex Red fluorescence – cell-based, HEK293-NOX4, tetracycline-induced, NOX inhibitor project, primary screen (AID 1160); details: HEK293-NOX4, Amplex Red H2O2 fluorescence, 45 min; higher = more signal, called active from +8 up or from −8 down
[20] = molecular target: NADPH oxidase 5 (Homo sapiens) (UniProt Q96PH1); test: compounds shifting NOX5 Amplex Red fluorescence – cell-based, HEK293-NOX5, NOX inhibitor project, primary screen (AID 1161); details: HEK293-NOX5, ionomycin, 45 min, higher = more signal
Chain of NADPH oxidase 5 (Homo sapiens) (Q96PH1 whole entry, looked up): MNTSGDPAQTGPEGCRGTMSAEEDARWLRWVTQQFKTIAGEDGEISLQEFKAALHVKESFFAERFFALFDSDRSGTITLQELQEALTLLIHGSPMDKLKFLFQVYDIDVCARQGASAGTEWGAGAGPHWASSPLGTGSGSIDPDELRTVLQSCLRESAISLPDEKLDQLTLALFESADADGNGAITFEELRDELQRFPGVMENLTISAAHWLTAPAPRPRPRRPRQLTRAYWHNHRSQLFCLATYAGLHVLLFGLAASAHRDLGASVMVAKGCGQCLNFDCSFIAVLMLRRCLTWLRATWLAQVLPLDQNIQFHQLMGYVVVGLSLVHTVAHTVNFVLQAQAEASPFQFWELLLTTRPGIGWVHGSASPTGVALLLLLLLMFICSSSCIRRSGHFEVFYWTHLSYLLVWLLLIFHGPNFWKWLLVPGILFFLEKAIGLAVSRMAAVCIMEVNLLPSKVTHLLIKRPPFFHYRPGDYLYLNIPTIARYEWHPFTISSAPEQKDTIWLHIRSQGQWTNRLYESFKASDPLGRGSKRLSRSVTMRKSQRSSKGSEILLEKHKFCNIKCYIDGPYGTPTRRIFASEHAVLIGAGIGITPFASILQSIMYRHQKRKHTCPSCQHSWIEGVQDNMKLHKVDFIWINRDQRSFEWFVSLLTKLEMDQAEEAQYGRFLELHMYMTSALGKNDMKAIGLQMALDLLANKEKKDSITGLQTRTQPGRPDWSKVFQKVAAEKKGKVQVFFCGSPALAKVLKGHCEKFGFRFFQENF

Chain of Torsin-1A (Homo sapiens) (O14656 whole entry, looked up): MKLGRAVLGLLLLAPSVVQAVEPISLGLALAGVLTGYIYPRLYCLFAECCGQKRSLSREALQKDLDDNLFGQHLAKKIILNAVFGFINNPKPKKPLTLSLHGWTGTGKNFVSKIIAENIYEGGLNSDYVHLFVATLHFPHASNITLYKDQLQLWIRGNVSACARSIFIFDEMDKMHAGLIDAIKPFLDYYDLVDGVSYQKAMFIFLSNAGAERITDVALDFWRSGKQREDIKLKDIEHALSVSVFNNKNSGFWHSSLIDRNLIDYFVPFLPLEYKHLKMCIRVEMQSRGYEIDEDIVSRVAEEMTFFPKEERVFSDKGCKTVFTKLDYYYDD
Chain of NADPH oxidase 2 (Homo sapiens) (P04839 whole entry, looked up): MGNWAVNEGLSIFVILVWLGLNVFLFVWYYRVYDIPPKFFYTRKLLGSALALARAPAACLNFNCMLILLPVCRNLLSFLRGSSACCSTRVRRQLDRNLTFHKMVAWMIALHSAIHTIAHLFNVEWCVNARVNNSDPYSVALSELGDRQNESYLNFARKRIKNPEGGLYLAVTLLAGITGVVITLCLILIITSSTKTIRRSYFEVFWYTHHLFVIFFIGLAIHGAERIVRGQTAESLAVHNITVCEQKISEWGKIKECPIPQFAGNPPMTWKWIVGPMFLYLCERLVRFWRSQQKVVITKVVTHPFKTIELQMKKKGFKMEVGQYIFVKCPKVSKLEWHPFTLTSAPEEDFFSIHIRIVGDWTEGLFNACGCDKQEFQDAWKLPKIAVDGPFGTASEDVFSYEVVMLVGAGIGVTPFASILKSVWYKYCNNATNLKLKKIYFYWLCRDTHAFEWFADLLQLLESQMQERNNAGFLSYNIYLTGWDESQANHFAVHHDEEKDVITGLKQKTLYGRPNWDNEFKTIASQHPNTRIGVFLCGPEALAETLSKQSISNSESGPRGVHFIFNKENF
Chain of Streptavidin (Streptomyces avidinii) (P22629 whole entry, looked up): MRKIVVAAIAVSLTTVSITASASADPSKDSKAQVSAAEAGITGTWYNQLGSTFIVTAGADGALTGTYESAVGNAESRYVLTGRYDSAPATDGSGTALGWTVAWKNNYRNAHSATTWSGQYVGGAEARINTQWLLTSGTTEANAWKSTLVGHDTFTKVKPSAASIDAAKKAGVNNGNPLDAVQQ
Chain of NADPH oxidase 4 (Homo sapiens) (Q9NPH5 whole entry, looked up): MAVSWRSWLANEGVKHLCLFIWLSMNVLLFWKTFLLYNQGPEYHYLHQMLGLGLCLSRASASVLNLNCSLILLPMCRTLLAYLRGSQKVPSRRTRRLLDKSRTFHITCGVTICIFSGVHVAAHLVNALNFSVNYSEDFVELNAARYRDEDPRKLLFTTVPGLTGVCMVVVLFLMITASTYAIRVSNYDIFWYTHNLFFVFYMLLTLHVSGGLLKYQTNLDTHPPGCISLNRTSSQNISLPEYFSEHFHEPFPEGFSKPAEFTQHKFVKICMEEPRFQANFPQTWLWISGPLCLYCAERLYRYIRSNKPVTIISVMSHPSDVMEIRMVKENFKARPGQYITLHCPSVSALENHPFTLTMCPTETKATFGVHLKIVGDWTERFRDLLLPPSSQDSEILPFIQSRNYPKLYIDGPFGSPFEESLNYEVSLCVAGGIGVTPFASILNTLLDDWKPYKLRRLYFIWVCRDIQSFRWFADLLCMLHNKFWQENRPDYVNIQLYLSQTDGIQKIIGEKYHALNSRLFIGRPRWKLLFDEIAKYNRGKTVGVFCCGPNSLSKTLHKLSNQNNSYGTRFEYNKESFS

Structure (SMILES) | composite z-score [1] | z-score [2] | z-score [3] | z-score [4] | z-score [5] | composite z-score [6] | composite z-score [7] | composite z-score (Torsin-1A (Homo sapiens) [8]) | composite z-score (Torsin-1A (Homo sapiens) [9]) | composite z-score [10] | z-score [11] | composite z-score [12] | z-score [13] | z-score [14] | z-score [15] | z-score [16] | z-score [17] | z-score [18] | z-score [19] | z-score [20]
C=C(COC)C(=O)CC[C@H](OC(=O)c1cccnc1)c1ccc(OCCO)cc1 | 0.965 | -2.1 (inactive) | 0.385 (inactive) | 1.54 (inactive) | 0.755 (inactive) | 0.257 | 0.103 | 0.613 | 1.43 | 2.4 | -0.367 (inactive) | -0.285 | 9.54 (active) | 1.2 (inactive) | 0.247 (inactive) | 0.553 (inactive) | -0.271 | -0.253 (inactive) | 0.592 (inactive) | -1.26
C=C(COC)/C(=C/C[C@@H](OC(C)=O)c1ccccc1OCCO)c1cnc2ccccc2c1 | 0.3 | -2.52 (inactive) | 0.514 (inactive) | 8.98 (active) | 0.879 (inactive) | 0.219 | -0.0087 | 2.53 | 2.34 | 2.29 | -0.146 (inactive) | 0.267 | 28.1 (active) | 14.2 (active) | 1.56 (inactive) | 1.71 (inactive) | 0.413 | -1.22 (inactive) | -1.04 (inactive) | -0.792
OCCCC1=CC(c2ccc(CN3CCCC3)cc2)N(Cc2cccc(OC(F)(F)F)c2)CC1 (stereo not given) | -0.131 | -9.01 (active) | 0.697 (inactive) | -0.0884 (inactive) | 0.593 (inactive) | -0.69 | -0.0791 | 0.265 | -0.165 | 0.365 | -2.64 (inactive) | 0.286 | 3.61 (inactive) | 0.935 (inactive) | 0.524 (inactive) | 0.749 (inactive) | -0.791 | -5.61 (inactive) | -2.06 (inactive) | -2.16
COc1cc(CO)cc(I)c1O[C@H]1C=C(C(=O)NCCO)C[C@@H](NC2CCCCCC2)[C@@H]1O | 0.29 | -1.65 (inactive) | 0.0741 (inactive) | 5.46 (inactive) | 0.0453 (inactive) | -0.0211 | -0.0115 | 0.0076 | 0.243 | 1.3 | 0.818 (inactive) | 0.0313 | 10.1 (active) | 1.55 (inactive) | 3.68 (inactive) | 1.09 (inactive) | 0.565 | 0.287 (inactive) | -0.789 (inactive) | -0.579
CC(C)c1nc2cc(Br)ccc2c(=O)o1 | 0.432 | -0.232 (inactive) | -0.523 (inactive) | -0.348 (inactive) | -0.524 (inactive) | 0.632 | -0.0736 | 0.0358 | 0.244 | 0.116 | 0.537 (inactive) | 0.202 | 2.79 (inactive) | 0.153 (inactive) | 0.958 (inactive) | 0.303 (inactive) | -0.228 | -0.421 (inactive) | -0.0107 (inactive) | 0.118
CCCCN1CC=CC23O[C@@H]4/C=C\CCCOC(=O)C4[C@H]2C(=O)N(C(CO)C(C)C)[C@@H]3C1=O (stereo not given in full) | -0.256 | -0.352 (inactive) | 1.3 (inactive) | -0.22 (inactive) | -0.182 (inactive) | -0.275 | 0.419 | -0.277 | -0.455 | 1.14 | -0.539 (inactive) | -0.178 | 1.47 (inactive) | 0.701 (inactive) | 0.434 (inactive) | 0.505 (inactive) | -0.515 | 1.71 (inactive) | 0.808 (inactive) | 1.69
N#Cc1ccc(-c2cccc(=O)o2)cc1 | 0.0017 | 0.454 (inactive) | -0.131 (inactive) | -0.163 (inactive) | 0.648 (inactive) | 0.427 | 0.085 | 0.435 | 0.0587 | 0.458 | -0.729 (inactive) | -0.0954 | 3.14 (inactive) | 1.15 (inactive) | -0.598 (inactive) | 0.979 (inactive) | -0.0905 | 0.191 (inactive) | -1.72 (inactive) | 0.172
CC(C)N1C(=O)c2ccccc2[C@@H](C(=O)NCC(F)(F)F)[C@@H]1c1ccc(CO)cc1 | -0.167 | 0.837 (inactive) | 1.03 (inactive) | 0.145 (inactive) | 0.557 (inactive) | -0.268 | -0.152 | -0.0705 | -1.02 | 0.119 | -0.234 (inactive) | 0.0376 | 2.15 (inactive) | 0.336 (inactive) | 0.181 (inactive) | -0.0376 (inactive) | -0.165 | 0.74 (inactive) | 0.912 (inactive) | -1.21
